High-throughput results from PubChem BioAssay.
MITF primary = inhibitors of human MITF; AID 1259374; O75030; AlphaScreen MITF homodimerization, bead proximity signal; 650,000 tested, 0.91% active; inhibition, % at 2.6 µM; in the data active = inhibition above about 50%;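 also: 0% = vehicle wells with protein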
TEAD-YAP inh = TEAD-YAP interaction inhibition; HEK-TIYL cells, TEAD-Gal4/YAP UAS-luciferase luminescence; inhibition, % at 9.12 µM; 640,000 tested, 1.4% active; AID 1259422; in the data active = inhibition above about 32%;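 also: 0% = median of test compound wells and 100% = reference inhibitor wells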
FBW7 activator = activators of human E3 ligase FBW7; Q969H0; AlphaScreen FBW7–phospho-cyclin E peptide binding, activator screen; normalized activity (activation), % at 26.1 µM; 650,000 tested, 0.13% active; AID 1259310; in the data active = normalized activity above about 1.9%;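 also: purified mutant Fbw7 with reduced substrate affinity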
Target sequence (Q969H0 whole entry, looked up): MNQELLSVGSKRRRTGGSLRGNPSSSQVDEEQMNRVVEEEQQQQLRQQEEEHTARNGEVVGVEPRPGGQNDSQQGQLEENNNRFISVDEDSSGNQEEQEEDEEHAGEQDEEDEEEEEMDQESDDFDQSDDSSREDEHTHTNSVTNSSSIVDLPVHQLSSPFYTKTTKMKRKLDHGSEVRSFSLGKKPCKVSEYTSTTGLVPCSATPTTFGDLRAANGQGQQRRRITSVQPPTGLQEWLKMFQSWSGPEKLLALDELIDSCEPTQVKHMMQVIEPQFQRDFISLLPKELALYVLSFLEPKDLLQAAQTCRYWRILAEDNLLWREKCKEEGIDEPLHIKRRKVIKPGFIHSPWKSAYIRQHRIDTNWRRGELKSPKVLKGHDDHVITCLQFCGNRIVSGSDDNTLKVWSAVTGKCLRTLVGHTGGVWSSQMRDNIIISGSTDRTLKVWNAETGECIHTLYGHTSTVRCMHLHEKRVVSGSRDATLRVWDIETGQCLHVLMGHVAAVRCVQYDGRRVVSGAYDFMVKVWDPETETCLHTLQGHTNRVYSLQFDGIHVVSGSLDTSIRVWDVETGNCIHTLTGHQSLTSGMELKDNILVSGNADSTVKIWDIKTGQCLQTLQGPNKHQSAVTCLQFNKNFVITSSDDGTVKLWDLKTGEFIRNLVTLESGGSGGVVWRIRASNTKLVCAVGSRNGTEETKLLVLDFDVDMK
GPR151 ag = activators of human GPR151; activation, % at 11.2 µM; AID 1508602; PathHunter beta-arrestin GPR151 cells, luminescence; 650,000 tested, 1% active; Q8TDV0; in the data active = activation above about 4.9%;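 also: 0% = median of compound wells and 100% = cells with positive control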
MITF inh conf = confirmation of human MITF inhibitors | shares compounds with MITF primary | AlphaScreen MITF homodimerization, biotin/His-MITF beads | inhibition, % at 2.6 µM | 4,700 tested, 16% active | AID 1259372;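 active = inhibition above a cutoff derived from the DMSO control wells, cut at about 28% in these data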;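 also: 0% = MITF dimer wells with DMSO only; inhibitors lower the bead chemiluminescence by keeping MITF from dimerizing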
AlphaScreen DR = AlphaScreen optical interference, dose response counter-screen | IC50, µM | shares compounds with MITF primary | AlphaScreen optical interference counterscreen, cell-free | 480 tested, 6% active; call rule not given here
AS interf ctr = counter-screen: compounds optically interfering with AlphaScreen; shares compounds with MITF primary; LysRS AlphaScreen counterscreen, signal interference, triplicate; inhibition, % at 2.6 µM; 4,700 tested, 7.6% active;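 active = inhibition above a cutoff derived from the DMSO control wells, cut at about 30% in these data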
* marks the source's active call; other numbers are inactive results; . = not tested or not shown. Sampled rows, rich in hits. Any-hit rate of the full collection: about 3.5%.

SMILES	MITF primary	TEAD-YAP inh	FBW7 activator	GPR151 ag	MITF inh conf	AS interf ctr	others
Cc1ccc(OCC(=O)O/N=C(\N)c2ccncc2)c(Br)c1	-10	-73	0	3	.	.
CCOc1ccc2nc(NC(=O)CCCC(=O)O)sc2c1	-12	13	0	-1	.	.
Cc1ccc(OCCN2CCC(C)CC2)c([N+](=O)[O-])c1	64*	-10	0	-1	-2	4
COc1cc(OC)cc(-c2nc3ccccc3c(=O)n2NC(=O)Cc2ccc(Cl)cc2)c1	0	-1	0	-1	.	.
Nn1c(SCC(=O)Nc2ccc(OCc3ccccc3)cc2)nnc1-c1ccccc1	-2	-9	0	1	.	.
CCOc1cccc2nc(NC(=O)c3ccc(Oc4ccccc4)cc3)sc12	-5	-8	0	0	.	.
O=C(NCc1cccnc1)c1ccc2nc(Nc3ncccn3)sc2c1	-15	-32	0	1	.	.
CNC(=O)C1CN(Cc2ccc3c(c2)OCO3)CCN1S(C)(=O)=O (stereo unspecified)	4	9	0	-1	.	.
COc1ccc(OC)c(CN2CCN(C(=O)c3c(OC)cccc3OC)CC2)c1	32	1	0	1	.	.
CCCOc1cccc(OCCN2CCN(CC)CC2)c1	79*	0	1	4	9	13
Cc1cc(N2CCN(Cc3ccccc3)CC2)n2ncnc2n1	1	8	0	0	.	.
Cc1sc2nc(C)n(CC(=O)NCc3ccccc3)c(=O)c2c1C	3	7	0	1	.	.
O=C1CCC(CCNCCOc2ccc(F)cc2)N1Cc1cccc(Cl)c1 (stereo unspecified)	71*	-3	0	0	1	3
COc1cccc(C(=O)N2CCN(Cc3ccc(OC)cc3OC)CC2)c1	53*	6	1	0	-2	-3
CCOC(=O)N1CCN(Cc2ccc3c(c2)OCO3)CC1	-17	-9	0	1	.	.
O=Cc1cn(CC(=O)NCc2ccccc2)c2ccccc12	-5	12	0	2	.	.
CCCNC(=O)c1cc(N2CCN(Cc3ccc4c(c3)OCO4)CC2)nc2ccccc12	-4	-9	0	0	.	.
NN1C(=O)/C(=C\c2ccc(Cl)cc2)NC1=S	53*	12	0	0	1	8
O=C(CNCCN1CCOCC1)Nc1sc2c(c1C(=O)c1ccccc1)CCCC2	74*	6	-1	0	-3	24
COc1cccc(C2CC(=O)Nc3cc(C)c(C)cc32)c1OC (stereo unspecified)	0	10	0	3	.	.
C/C(=N\NC(=O)CC1=NNC(=O)C1)c1ccco1	51*	-1	0	0	36*	-2	AlphaScreen DR=>6.5
Cc1nc(NCCCN2CCOCC2)c2cc(-c3ccccc3)sc2n1	55*	-13	0	0	6	6
C/C(CC12CC3CC(CC(C3)C1)C2)=N\NC(N)=O	53*	-7	0	2	1	-2
CC(C)(C)n1nnnc1C(c1cccs1)N1CCN(Cc2ccc3c(c2)OCO3)CC1 (stereo unspecified)	78*	4	0	-1	15	17
COc1ccc(Br)cc1CN1CCN(C(=O)c2ccccc2F)CC1	65*	-3	1	-3	5	15
SMILES	MITF primary	TEAD-YAP inh	FBW7 activator	GPR151 ag	MITF inh conf	AS interf ctr	others
CN1CCN(CCS(=O)(=O)OCC(F)(F)F)CC1	84*	4	0	1	10	14
COc1cc(C(N)CC(=O)O)ccc1OCC(N)=O (stereo unspecified)	2	0	0	0	.	.
O=C1N[C@@H](Cc2ccc(Cl)cc2)C(=O)N2CCN(C(=O)NCc3ccccc3)C[C@H]12	73*	10	0	1	71*	-14	AlphaScreen DR=>6.5
O=C(CN1CCCCC1)Nc1ccccc1N1CCOCC1	60*	-8	0	1	4	17
COc1ccc(CN2CCN(Cc3ccc(C(F)(F)F)cc3)CC2)cc1	86*	7	0	1	6	14
Fc1ccccc1OCCCN1CCN(Cc2ccccc2)CC1	64*	5	1	-1	6	16
CCOc1cccc(OCCN2CC(C)OC(C)C2)c1 (stereo unspecified)	53*	-6	0	0	12	12
COCCCN1C(=O)C(O)=C(C(=O)c2ccco2)C1c1ccc(C(C)(C)C)cc1 (stereo unspecified)	19	17	1	0	.	.
CCCCn1c(=O)c2oc3ccccc3c2n(CC(N)=O)c1=O	-1	-1	0	0	.	.
C=CCNCCOc1ccc(C)cc1[N+](=O)[O-]	52*	-3	0	3	-23	-3
COc1ccc(Nc2nc(-c3cccs3)cs2)c(OC)c1	71*	-66	0	0	5	14
S=c1[nH]nc(-c2ccco2)n1/N=C/C=C/c1ccco1	73*	-8	-1	-1	33*	2	AlphaScreen DR=>6.5
O=C(NCC(c1cccnc1)N1CCc2ccccc2C1)c1c(F)cccc1Cl (stereo unspecified)	15	10	0	-2	.	.
CCOC(=O)c1c(C2CC2)csc1NC(=O)CSc1nc2nc(C)cc(C)n2n1	-1	-1	0	-1	.	.
Cc1[nH]c2c(-n3c(C)cc(C(F)(F)F)cc3=O)cccc2c1C	53*	3	0	1	9	12
CCN(CC)CCN(C)Cc1cccc2ccccc12	66*	3	0	-1	-11	2
FC(F)(F)c1ccc(CN2CCSCC2)cc1	58*	8	0	-1	9	17
O=C(NCc1ccccc1)c1csc(Nc2cccnc2)n1	10	6	0	0	.	.
CCC[C@@H]1NC(=O)[C@@H]2C[C@H](NC(=O)c3ccc(F)c(C(F)(F)F)c3)CN2C1=O	5	11	0	1	.	.
COc1cc(CN2CCN(Cc3ccco3)CC2)cc(OC)c1	83*	3	0	1	4	20
N#C/C(=C\c1ccc(/C=C(\C#N)c2nn(CCO)c(N)c2C#N)cc1)c1nn(CCO)c(N)c1C#N	15	-1	0	1	.	.
CCCS(=O)(=O)N1CCN(Cc2ccccc2F)CC1	57*	6	0	0	0	-4
O=C1N[C@@H](CSCc2ccccc2)C(=O)N2CCN(C(=O)NC3CCCCC3)C[C@H]12	65*	9	0	4	72*	-4	AlphaScreen DR=>6.5
OC(COCc1ccc(Cl)cc1)CN1CCN(CC2CCCO2)CC1 (stereo unspecified)	68*	-5	0	1	8	12
O=C1CCCN1CCCNCC(=O)N1c2ccccc2Sc2ccccc21	76*	3	0	-1	-16	-1
O=C1C(=O)N(CCN2CCOCC2)C(c2ccc(F)cc2)/C1=C(\O)c1ccc(F)cc1 (stereo unspecified)	-1	-4	0	0	.	.
C(=N\Nc1nc(-c2ccccn2)cs1)/c1cccnc1	52*	-4	0	-2	30*	54*
O=C(c1ccc(Cl)cc1)c1conc1C(=O)c1cccs1	8	8	0	-1	.	.
